Compound activity (PubChem)
Shiga inhibitor – blocks Shiga toxin action in Vero cells; Vero cells, Shiga toxin protein synthesis inhibition reporter; inhibition, % at 38.7 µM; hit rate 9.2% among 290,000; in the data active = inhibition mostly above about 28%, no sharp cut-off; inactive = mostly below about 43%; note: 0% is about no effect
NS1 function inh – blocks influenza NS1 protein function | Potency, µM (series often up to 46.1 µM), for the others: at the highest dose activity, positive = more growth | hit rate 0.4% among 270,000 | AID 2326; calls by dose curve; note: potency is the fitted concentration of half-maximal effect; actives are rising curves; nearly all actives have a fitted effect of over 50% in size
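S. cerevisiae expressing influenza A NS1, grown in glucose, washed, then diluted 1:100 into pH 6.0 -URA galactose medium with 23 nl compound. Growth recovery read as OD600; NS1-free strain serves as control.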
Sm TGR inh – inhibitors of Schistosoma mansoni thioredoxin glutathione reductase; purified TGR, DTNB reduction, TNB absorbance 405 nm; Potency, µM (highest dose often 114 µM), for inactives: top-dose activity change, negative = inhibition, actives largely listed as inhibitors; Q962Y6; hit rate 3% among 360,000; note: potency is the fitted concentration of half-maximal effect; % is set by controls: 0 for no effect and ±100 for the full control effect; nearly all actives have a fitted effect of over 60% in size
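First, TGR (20 nM dispensed) and NADPH were mixed with compound. Second, a 15 min room-temperature incubation followed. Third, further NADPH and then DTNB were added to start the reaction. Finally, TNB absorbance was monitored kinetically.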
Pf growth 48h – P. falciparum growth inhibition at 48 hours (one generation); Potency, µM (titrated, usually from 28.7 µM), for inactives: at the highest dose activity change, negative = inhibition, usual class: inhibitors; hit rate 5.9% among 310,000; P. falciparum luciferase growth in erythrocytes, 48 h; note: potency is the fitted concentration of half-maximal effect; % is set by controls: 0 for no effect and ±100 for the full control effect
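Here the parasites carry a stable luciferase gene and grow inside erythrocytes in Albumax-based RPMI medium with compound for one erythrocytic cycle. Activity is scored as loss of luminescent signal.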
Pf growth 96h – P. falciparum growth inhibition at 96 hour, primary screen for plastid delayed-death inhibitors. P. falciparum luciferase reporter growth, 96 h. Potency, µM (top dose mostly 28.7 µM), for inactives: top-dose activity change, negative = inhibition, most hits filed as inhibitors. hit rate 6.9% among 320,000. AID 504834; note: potency is the fitted concentration of half-maximal effect; % is set by controls: 0 for no effect and ±100 for the full control effect
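Two parasite generations (96 h, 37 C, 5% CO2) of compound exposure in infected erythrocytes (0.05% parasitemia, 2% hematocrit). Luciferase-reporter P. falciparum; decreased luminescence indicates inhibited growth, aimed at apicoplast-acting delayed death.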
Cycloheximide cs – counter-screen for Shiga toxin inhibitors: cycloheximide protein synthesis inhibition; hit rate 12% among 300,000; max response, %; cell reporter, cycloheximide protein synthesis inhibition counterscreen; in the data active = max response mostly above about 13%, no sharp cut-off; inactive = mostly below about 14%; note: read at 38.3 µM for the half of the compounds with a filed dose; 0% is about no effect
Active calls of the source: *; u = inconclusive; x = no result shown; [ ] = remark or other dose. Hits are enriched below; roughly 21% of the tested compounds scored in any of these assays. Unless noted, calls come from the whole dose curve; as a rule, active = well fitted curve in the direction sought with a large enough effect; inconclusive = small, poorly fitted or top-dose-only effect, or another doubt; inactive = no such curve, though single readings can be large; an effect the other way counts as inactive or inconclusive.

SMILES	Shiga inhibitor	NS1 function inh	Sm TGR inh	Pf growth 48h	Pf growth 96h	Cycloheximide cs
Cc1cccc(N2CCN(S(=O)(=O)c3ccc4c(c3)CC(=O)N4C)CC2)c1C	-4	6%	-18%	9.3µM*	u	-4
N/C(=N\OC(=O)COc1ccc(Cl)cc1Cl)c1ccncc1	85*	-52%	-32%	-3%	0%	43*
Cc1c(CCC(=O)NCCc2ccccc2)c(=O)oc2c(C)c(O)ccc12	x	x	14%	x	x	x
COc1ccc(OC)c(-n2c(=S)[nH]c3cc(C(=O)N4CCN(c5ccccc5)CC4)ccc3c2=O)c1	31	x	3%	u	u	18
COc1ccc(-c2cc3nc(C)c(CCC(=O)NC4CCCCC4)c(C)n3n2)c(OC)c1	x	x	-3%	x	x	x
O=C(CSc1cccc[n+]1[O-])c1cc(Cl)ccc1Cl	78*	x	8%	u	0.83µM*	28*
CCOc1ccc(-c2c(C(=O)N/N=C(\C)c3ccncc3)nnn2-c2nonc2N)cc1	14	-4%	-5%	-30%	u	-5
COc1ccccc1CCC(=O)N1CCC(n2nccc2NC(=O)C2CCOC2)CC1 (stereo not drawn)	18	0%	-29%	-1%	14%	1
Cc1ccc(S(=O)(=O)CCC(=O)Nc2ccc3nc(C)sc3c2)cc1	-4	3%	u	-5%	-6%	4
CC1CN(C(=O)COC(=O)c2ccc(C#N)cc2)CC(C)O1 (stereo not drawn)	4	7%	-3%	13%	11%	-8
Cc1ccc(Cn2c(=S)[nH]c3ccc(N4CCOCC4)cc3c2=O)o1	27	u	u	u	0%	16*
COc1cc(C(=O)NCc2nnc(SCC(=O)Nc3cccc(C)c3)o2)cc(OC)c1OC	-9	-2%	-2%	x	7.4µM*	-6
O=C(NCc1ccccc1)C1=C[C@H](C2CC2)C[C@H](OCCCCO)O1	-8	1%	-4%	16%	23%	-3
CCOC(=O)[C@@H]1[C@H]2COc3cc(OC)ccc3[C@@H]2N2C(=O)N(c3ccc(C(F)(F)F)cc3)C(=O)[C@]12C	-4	11%	4%	u	12µM*	-2
CCN(CC)CCN(Cc1cc2cc3c(cc2[nH]c1=O)OCO3)C(=S)NCC(C)C	-20	3%	1%	u	3.7µM*	-3
Cc1cccc(C)c1OCC(O)Cn1c2ccccc2c2ccccc21 (stereo not drawn)	-6	20%	18%	10µM*	31%	-5
Fc1ccc(CCNC(=S)Nc2ccc(F)cc2)cc1	47*	-21%	-24%	5%	23%	36*
Cc1ccc([C@@H](O)c2cnc(C)n2Cc2ccccc2)cc1	x	-3%	x	x	x	x
O=C(O)c1cc(Cl)c(Cl)cc1C(=O)N(Cc1ccccc1)Cc1ccccc1	x	0%	-28%	12%	9%	-3
OCCN1CCN(c2nc(-c3ccccc3)c3cc(Cl)ccc3n2)CC1	-24	-39%	-2%	u	u	-6
Cc1cc(C(=O)Nc2sc(C)c(-c3ccc(F)cc3)c2C(N)=O)no1	84*	5%	3%	107%	2%	62*
O=C(NCc1cccnc1)c1ccc2c(c1)OCO2	-4	3%	-32%	7%	9.3µM*	-3
COc1cc(/C=C/C(=O)OCC(=O)Nc2ccc3c(c2)OCCO3)ccc1O	17	16%	u	18%	32%	4
CC1CCc2c(sc3ncnc(SC(C)C(=O)NCC4CCCO4)c23)C1 (stereo not drawn)	x	x	0%	u	u	x
Cc1ccc(O)c(-c2n[nH]c3c2C(c2ccccc2F)N(Cc2ccco2)C3=O)c1 (stereo not drawn)	x	x	3%	x	x	x
SMILES	Shiga inhibitor	NS1 function inh	Sm TGR inh	Pf growth 48h	Pf growth 96h	Cycloheximide cs
Cc1ccc(S(=O)(=O)N(C)C)cc1NC(=S)NC1CCCC(C)C1C (stereo not drawn)	-3	28%	-20%	-25%	u	-2
O=C(Nc1nccs1)C1CCN(S(=O)(=O)c2c(Cl)cccc2Cl)CC1	-6	-17%	-8%	-18%	x	-2
CCOC(=O)CC(NC(=O)Cc1cccs1)c1ccccc1Cl (stereo not drawn)	2	0%	89µM*	-2%	3%	8
O=C(CCc1ccc(O)cc1)NNC(=S)NCCc1ccccc1	12	2%	5%	-2%	17%	-3
COc1ccc(NC(=O)c2cc3c(s2)CCC(C)C3)cc1S(=O)(=O)N1CCOCC1 (stereo not drawn)	11	u	1%	u	7.4µM*	10
CC(C)Nc1nc2ccccc2c(=O)[nH]1	8	-2%	14%	-14%	10µM*	6
O=C(Nc1ccccc1F)C1CC1c1ccccc1 (stereo not drawn)	41*	-3%	-7%	20%	15%	12
Cc1cccc(-c2cc3nc(C)cc(NCCCN(C)C)n3n2)c1	-12	-13%	3%	10µM*	379%	-2
Cn1c(NC(=O)Cc2cccc3ccccc23)cc(=O)n(C)c1=O	-12	x	13%	3%	-96%	6
CCc1ccc(NC(=O)CSc2nc3nccnc3c(=O)n2CCc2c[nH]c3ccccc23)cc1	x	x	4%	x	x	x
CCNC(=O)c1cccc(S(=O)(=O)N2CCCCCC2)c1	0	-9%	4%	-23%	u	-2
CCCCNS(=O)(=O)c1ccc(NC(=O)c2c(-c3ccccc3)noc2C)cc1	x	x	3%	x	x	x
COCC1CCN(C(=O)c2cc(COc3ccc4ncccc4c3)on2)CC1	-11	2%	-12%	27%	u	1
O=C(COC(=O)c1ccccc1)NCC1CCCO1 (stereo not drawn)	46*	-2%	0%	25%	x	24*
CCCNC(=O)C1CC2Cn3c(nc4ccccc43)C2N1C (stereo not drawn)	x	x	40µM*	-24%	66%	x
COc1ccc(/C=N/Nc2ccc([N+](=O)[O-])cc2)cc1Cn1cc([N+](=O)[O-])cn1	43	2%	1%	7%	x	11*
CN(C)S(=O)(=O)c1nc(Cl)c2[nH]cnc2n1	x	-1%	x	x	x	x
Oc1ccc(/C=N/Nc2nccnc2Cl)cc1	75	-1%	2%	x	1%	21*
O=C(O)C1CCN(C(=O)CCN2C(=O)S/C(=C\c3ccccc3)C2=O)CC1	-5	-12%	5%	11%	9%	14
COC(=O)c1ccccc1NC(=O)Cn1c(CCC(=O)O)ccc1-c1cccs1	-18	6%	50µM*	-16%	x	10
CC(C)Cn1c(N)c(C(=O)COC(=O)c2cc(C(F)(F)F)nc3ccccc23)c(=O)n(C)c1=O	-15	5%	0%	u	u	-3
CC1CCN(CCNC(=O)C2CCCN(c3ncnc4c3nc3n4CCCCC3)C2)CC1 (stereo not drawn)	-6	-16%	-10%	-8%	2.9µM*	2
